Screening data: PubChem, National Center for Advancing Translational Sciences (NCATS)
RORgamma inh: qHTS for inhibitors of ROR gamma transcriptional activity; AID 2551, 2010; Potency, µM (highest dose often 53.6 µM), for the others: at the top dose activity change, negative = inhibition, actives largely listed as inhibitors; 310,000 compounds, 5.4% hits; Nuclear receptor ROR-gamma (Mus musculus), P51450; Drosophila S2 Gal4-RORgamma UAS-luciferase reporter, 20 h; also: % is scaled to controls: 0 for no effect and ±100 for the full control effect; nearly all actives have a fitted effect of over 60% in size
Target sequence (P51450 whole entry, looked up, the tested form may be a part): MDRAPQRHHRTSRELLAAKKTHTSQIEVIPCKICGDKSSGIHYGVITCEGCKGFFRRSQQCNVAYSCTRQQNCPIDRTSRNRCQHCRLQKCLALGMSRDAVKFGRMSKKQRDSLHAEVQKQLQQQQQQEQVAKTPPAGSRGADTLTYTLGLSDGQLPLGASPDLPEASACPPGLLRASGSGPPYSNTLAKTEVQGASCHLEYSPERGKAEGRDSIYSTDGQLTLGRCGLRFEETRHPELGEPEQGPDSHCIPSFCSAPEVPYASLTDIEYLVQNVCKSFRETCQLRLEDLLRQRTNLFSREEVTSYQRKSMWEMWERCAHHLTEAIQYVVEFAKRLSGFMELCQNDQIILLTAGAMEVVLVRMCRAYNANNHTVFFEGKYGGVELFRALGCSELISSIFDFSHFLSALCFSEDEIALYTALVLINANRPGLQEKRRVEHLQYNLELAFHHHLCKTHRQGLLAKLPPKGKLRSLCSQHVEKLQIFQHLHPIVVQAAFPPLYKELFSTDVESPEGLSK
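A Gal4/UAS one-hybrid system in insect cells: metallothionein-promoter Gal4–ROR gamma fusion plus Photinus luciferase reporter. Copper sulfate 700 uM final, 20 hr ambient incubation, luminescent detection after 10 min with reagent.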
Gal4-VP16 FLuc: VP16 counterscreen qHTS for inhibitors of ROR gamma transcriptional activity. Drosophila S2 Gal4-VP16 UAS-luciferase, luminescence, 20 h. Potency, µM (doses to about 53.6 µM), for the others: top-dose activity, negative = inhibition, actives largely listed as inhibitors. 310,000 compounds, 3.5% hits. AID 2546, 2010;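 also: Gal4-VP16 expression switched on by copper sulfate through the metallothionein promoter; % is scaled to controls: 0 for no effect and ±100 for the full control effect; nearly all actives have a fitted effect of over 50% in size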
SW480 rereplic: A quantitative high throughput screen for small molecules that induce DNA re-replication in SW480 colon adenocarcinoma cells; AID 624297, 2012; Potency, µM (titrated, usually from 46.1 µM), for the others: at the highest dose re-replication activation, actives largely listed as activators; SW480 DNA re-replication, Hoechst DNA content imaging, 48 h; 340,000 compounds, 1.8% hits; also: % of control where 0% means no effect; nearly all actives have a fitted effect of over 55% in size
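SW480 cells exposed to compounds for 48 hr at 37 C, 5% CO2, then Hoechst-stained 40 min. Nuclear DNA content imaged by fluorescence scanning (405 nm excitation, 500-530 nm emission); re-replication scored as increased high-intensity nuclei.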
ELG1 repair inh: qHTS screen for small molecules that inhibit ELG1-dependent DNA repair in human embryonic kidney (HEK293T) cells expressing luciferase-tagged ELG1; Potency, µM (doses to about 46.1 µM), inactives show at the top dose activity change, negative = inhibition, usual class: inhibitors; 330,000 compounds, 2.3% hits; AID 504467, 2011; HEK293T ELG1-luciferase reporter, luminescence, 16 h; DNA damage induced by 5-fluorouridine; also: % is scaled to controls: 0 for no effect and ±100 for the full control effect; nearly all actives have a fitted effect of over 55% in size
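Reporter activity after DNA damage by 5-fluorouridine is monitored. Compound-treated cells incubate 16 hr at 37 °C, then ONE-Glo is added for 30 min before luminescence reading.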
MCF10A rerep: A quantitative high throughput screen for small molecules that induce DNA re-replication in MCF 10a normal breast cells | MCF 10A DNA re-replication, Hoechst nuclear intensity, 48 h | Potency, µM (titrated, usually from 46.1 µM), for the others: at the top dose activity, positive = re-replication, actives largely listed as activators | 350,000 compounds, 2.9% hits | AID 624296, 2012; also: % of control where 0% means no effect; nearly all actives have a fitted effect of over 50% in size
* marks the source's active call; other numbers are inactive results; ? = inconclusive; . = not tested or not shown; ! = not confirmed by another sample; [ ] = another dose, or the depositor's remark. In the library only some 10% were active in any assay of this set; here they are far more common. Calls follow the shape of the dose curve; as a rule, active = well fitted curve in the direction sought with a large enough effect; inconclusive = small, poorly fitted or top-dose-only effect, or another doubt; inactive = no such curve, though single readings can be large; an effect the other way counts as inactive or inconclusive. Potency is read from the fitted curve at half-maximal effect.

SMILES | RORgamma inh | Gal4-VP16 FLuc | SW480 rereplic | ELG1 repair inh | MCF10A rerep
C(=N\Nc1nc2ccccc2[nH]1)/c1ccncc1 | 15% | ? | -7% | ? | ?
COc1ccc(CCNC(=O)C2CCN(C(=O)c3ccc(Br)cc3)CC2)cc1 | 35% | 4% | ? | 4% | 0%
COc1ccccc1/C=N/NC(=S)Nc1cccnc1 | 0.71µM* | ? | -1% | 15% | 0%
CCOc1ccc(NC(=S)NC(=O)/C=C/c2ccc(OC)c(OC)c2)c([N+](=O)[O-])c1 | 1.1µM* | 2.5µM* | -2% | ? | 16%
CNc1nc(Nc2ccc(C)c(Cl)c2)c2cnn(C)c2n1 | 36% | -8% | -24% | ? | ?
CCC(C)Sc1nc2ccccc2n1CC(=O)O (stereo not given) | 13µM* | 2% | -2% | 12% | -4%
COc1ccc(-c2csc(N3N=C(C)C(C)C3=O)n2)cc1 (stereo not given) | 8.9µM* | ? | 1% | ? | 4%
Cc1c(Cl)ccc2c(C(=O)NCCCn3nccc3C)cc(-c3ccccn3)nc12 | -21% | -7% | 20% | 18µM* | ?
CCN(CC)S(=O)(=O)c1ccc(N2CCCCC2)c(NC(=O)C2CCN(C(=O)c3ccc(F)cc3)CC2)c1 | . | . | -65% | ? | -6%
COc1cc(/C=C/C(=O)N(C)CC(=O)Nc2ccccc2SC)cc(OC)c1OC | . | . | -5% | 16µM* | 4%
CCc1cc(-c2n[nH]c(=S)n2-c2cccc(C)c2)cs1 | 0.32µM* | 0.56µM* | -3% | 14% | 7%
CC(C)[C@@H](N)C(=O)N/N=C/c1ccc2ncccc2c1 | 24% | -1% | -1% | 19% | -8%
O=S(=O)(c1ccc(Cl)c(NC(=S)Nc2ccccc2N2CCOCC2)c1)N1CCOCC1 | ? | -7% | 0% | -9% | -1%
O=C(Nc1cccc(S(=O)(=O)N2CCCC2)c1)c1ccc2c(=O)n3c(nc2c1)CCCCC3 | 32% | -25% | 0% | 5.8µM* | 17%
c1ccc(CNc2ncnc3c2cnn3-c2ccccc2)cc1 | -5% | -4% | 13µM* | ? | 9.2µM*
C=CCNC(=O)c1c(N)n(-c2cccc(S(N)(=O)=O)c2)c2nc3ccccc3nc12 | ? | -20% | 4.1µM* | 9.2µM* | 3.3µM*
CSc1ccc(/C=C/C(=O)c2ccc(NC(=O)C(C)C)cc2)cc1 | ? | -10% | ? | -5% | ?
CCCn1c(SCC(=O)NC2CCCCC2)nnc1C1CC1 | -14% | -5% | ? | 20% | -13%
O=C(c1cc(C(F)(F)F)cc(C(F)(F)F)c1)N1CCC2(CC1)CCN(c1ccccc1)CC2 | -1% | 0% | . | . | .
Cc1ccc(N=Nc2ccc(O)c3ncccc23)cc1 | 0.056µM* | . | 1.2µM* | ? | ?
OCCN1CCN(CCCN2c3ccccc3Sc3ccc(Cl)cc32)CC1 | ? | -24% | ? | 0% | 21µM*!
CC1(c2ccccc2)NC(=O)N(NC(=O)COC(=O)c2cc(Br)ccc2O)C1=O (stereo not given) | . | . | -3% | -4% | 7%
CCN(C(=O)c1cc2c(C)nc3ccccc3c2o1)c1cc(Cl)ccc1OC | 9% | 9% | ? | 0% | ?
CSc1nc2nc(C)c(C/C=C/c3ccccc3)c(=O)n2[nH]1 | 18% | 3% | ? | -12% | 5%
O=C(c1cc(-c2ccncc2)nc2ccccc12)N1CCN(c2ccccn2)CC1 | 30% | 2% | 18µM* | ? | 10µM*
Cc1cc(Cl)ccc1OC(C)C(=O)NN1C(=O)c2ccccc2C1=O (stereo not given) | 0% | -24% | 8% | ? | 3%
COc1ccc2nc(NC(=O)C3CCN(S(=O)(=O)c4cccs4)CC3)sc2c1 | 3% | -2% | 11% | 10µM* | -1%
Cc1cc2c(c(C)c1Br)C(c1ccc3c(c1)OCO3)CC(=O)O2 (stereo not given) | ? | -17% | 8% | -3% | ?
CC(=O)NC(c1ccc(Cl)cc1Cl)c1ccc2cccnc2c1O (stereo not given) | 2µM* | 1.8µM* | 11% | ? | ?
